The list is not random: actives were taken first. Their share in the collection is about 4.5%.
697 NFkB inh: inhibitors of PMA/ionomycin-induced NF-kB reporter, 697 cells, primary screen, B-cell NF-kB inhibitor project, cell-based, luminescence, uHTS; inhibition, % at 4 µM; hit rate 0.33% among 330,000; AID 435022, 2010; 697 B-cell NF-kB luciferase reporter, 16 h; in the data active = inhibition above about 35%
Mdm2 MdmX PPI: inhibitors of human Mdm2-MdmX association, primary screen, cell-based, luminescence, split luciferase, SaOS-2, uHTS | SaOS-2 split-luciferase Mdm2/MdmX complementation | Protein Mdm4 (Homo sapiens) + E3 ubiquitin-protein ligase Mdm2 (Homo sapiens), … | inhibition, % at 8 µM | hit rate 3% among 330,000;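 active = inhibition of at least 50% at 8 µM in the primary screen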
Target sequence (O15151 whole entry, looked up): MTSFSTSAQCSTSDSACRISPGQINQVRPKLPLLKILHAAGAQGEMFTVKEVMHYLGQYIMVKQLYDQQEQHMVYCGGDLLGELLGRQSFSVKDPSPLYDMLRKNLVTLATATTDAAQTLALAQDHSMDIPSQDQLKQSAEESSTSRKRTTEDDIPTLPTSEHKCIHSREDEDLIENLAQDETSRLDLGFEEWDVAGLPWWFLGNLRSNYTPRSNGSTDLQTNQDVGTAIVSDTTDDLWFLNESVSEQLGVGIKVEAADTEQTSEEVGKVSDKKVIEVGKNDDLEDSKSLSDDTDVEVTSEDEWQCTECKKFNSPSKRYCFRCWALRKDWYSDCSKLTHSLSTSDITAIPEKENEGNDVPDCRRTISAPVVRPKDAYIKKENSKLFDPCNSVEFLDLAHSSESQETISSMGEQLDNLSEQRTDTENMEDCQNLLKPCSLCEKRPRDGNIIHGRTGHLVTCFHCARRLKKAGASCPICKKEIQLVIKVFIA
Target sequence (Q00987 whole entry, looked up): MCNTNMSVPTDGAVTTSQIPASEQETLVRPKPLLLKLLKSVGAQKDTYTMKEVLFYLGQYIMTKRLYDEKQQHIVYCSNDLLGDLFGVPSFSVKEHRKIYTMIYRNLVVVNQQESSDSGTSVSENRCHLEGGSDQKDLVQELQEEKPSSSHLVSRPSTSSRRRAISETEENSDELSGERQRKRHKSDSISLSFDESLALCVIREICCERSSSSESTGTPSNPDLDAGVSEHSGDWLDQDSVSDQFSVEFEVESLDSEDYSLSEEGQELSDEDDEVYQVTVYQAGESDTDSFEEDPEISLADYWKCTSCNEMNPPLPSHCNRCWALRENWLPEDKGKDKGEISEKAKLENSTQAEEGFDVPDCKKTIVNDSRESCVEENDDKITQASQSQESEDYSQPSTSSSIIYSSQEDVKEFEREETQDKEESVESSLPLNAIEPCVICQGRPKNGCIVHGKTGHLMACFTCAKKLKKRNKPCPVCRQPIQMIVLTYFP
CSC inhib: cancer stem cell viability inhibitors, primary screen, luminescence; hit rate 1.1% among 300,000; AID 2717, 2010; inhibition, % at 7.5 µM; cancer stem cell-like cells viability; in the data active = inhibition above about 75%; inconclusive = no clear call, values can overlap the other calls; tested in HMLE shEcad cells
Beta apoptosis: inhibitors of cytokine-induced beta cell apoptosis, primary screen, luminescence | INS-1E cytokine-induced death, ATP luminescence, 48 h; percent of positive-control rescue, neutral wells zero | protection from apoptosis, % (test concentration not listed) | hit rate 0.8% among 300,000 | AID 435005, 2010;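 active = Every replicate reaches about 75%, or at least half do and their mean reaches it too, limit read from the data; inconclusive = At least half of replicates reach the limit but their mean does not; inactive = Under half of replicates reach the limit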;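 also: 0% = cytokine-treated negative control wells and 100% = positive control rescue; higher means more ATP so stronger rescue from cytokine killing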
Gli-Sufu antag: Gli-Sufu pathway antagonists, primary screen, luciferase luminescence, Sufu-KO-LIGHT cells, uHTS; inhibition, % at 5 µM; AID 588413, 2011; Sufu-KO-LIGHT fibroblasts, Gli luciferase reporter luminescence; hit rate 0.74% among 340,000;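 active = inhibition above about 55%, limit read from the data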;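 also: 0% = DMSO-treated cells and 100% = wells with medium but no cells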
Jurkat NFkB inh: inhibitors of induced NF-kB luciferase reporter, primary screen, TCR NF-kB activation inhibitor project, cell-based, luminescence, uHTS. Jurkat, PMA/ionomycin-induced NF-kB luciferase reporter. hit rate 0.53% among 330,000. inhibition, % at 4 µM; in the data active = inhibition above about 50%
Mdm2-MdmX conf: Mdm2-MdmX complex disruptors, retested hits, confirmation, luminescence, single concentration. shares compounds with Mdm2 MdmX PPI. Mdm2-MdmX binding, luminescent assay. inhibition, % at 8 µM. hit rate 55% among 10,000. AID 489028, 2010; in the data active = inhibition above about 40%
FLuc counter: full-length luciferase signal inhibition, confirmation, counter-screen for Mdm2/MdmX interaction inhibitor project, cell-based, single concentration, SaOS-2; SaOS-2 full-length luciferase counterscreen, luminescence; hit rate 77% among 6,200; shares compounds with Mdm2 MdmX PPI; inhibition, % at 8 µM; AID 504607, 2011;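 active = mean inhibition at 8 µM reaching about 37%, which flags the compound as non-specific, limit read from the data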;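 also: p53-null SaOS-2 cells with luciferase driven by a doxycycline-inducible promoter; compound on cells about two nights before reading with doxycycline added after day one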
* = called active by the depositor; ? = inconclusive; . = not tested or not shown.

SMILES	697 NFkB inh	Mdm2 MdmX PPI	CSC inhib	Beta apoptosis	Gli-Sufu antag	Jurkat NFkB inh	Mdm2-MdmX conf	FLuc counter
Cn1ncc2c(Nc3cccc(Cl)c3)nc(Nc3cccc(Cl)c3)nc21	16.8	50.0*	115.4*	52.0	11.7	6.8	20.0	.
O=C(NC1CC1)C1CCN(S(=O)(=O)c2ccc(Cl)c([N+](=O)[O-])c2)CC1	14.9	96.9*	63.9	-2.5	-0.6	0.7	74.6*	58.4*
NS(=O)(=O)c1ccc(CCNC(=O)c2cc(-c3ccc(Br)cc3)nc3ccccc23)cc1	-5.3	40.3	6.3	4.9	1.9	-17.2	.	.
CC1(C)Cc2c(sc3ncnc(NNC(=S)NCc4ccccc4)c23)CO1	26.8	54.2*	43.7	-4.5	6.5	45.0	63.5*	84.4*
O=C(Nc1ccccc1)Nc1cc(Cl)cc(Cl)c1	13.6	90.6*	80.9*	69.8	-0.5	-9.3	80.3*	22.6
O=C(Cc1ccccc1F)NCC1(N2CCOCC2)CCCCC1	-4.6	19.5	-6.2	-2.6	-8.5	-0.3	.	.
Cc1ccc(CN2C(=O)c3ccccc3Sc3ccc(C(=O)NCCCN4CCOCC4)cc32)cc1	-4.1	46.6	55.4	-1.9	-18.1	-4.7	.	.
Cc1ccc(NC(=O)c2nc[nH]c2C(=O)NCCCCCCNC(=O)c2[nH]cnc2C(=O)Nc2ccc(C)cc2)cc1	6.4	69.7*	.	21.8	-2.4	8.7	11.4	.
COc1ccc(CNC(=O)Cn2c(=O)n(CCC(=O)N3CCCCC3)c(=O)c3sccc32)cc1	18.2	8.5	-14.5	1.3	0.9	-1.8	.	.
O=C(COc1ccc(C(=O)Nc2ccc(Cl)cc2)cc1)NCc1ccccc1	17.1	61.7*	2.0	-6.0	-1.3	-12.4	23.8	.
CCOc1ccc(OCCNC(=O)C(NC(=O)c2c(F)cccc2F)C(C)C)cc1 (stereo not given)	5.1	-12.6	-0.9	5.7	-8.6	3.7	.	.
COc1ccccc1N1CCN(Cc2cc(Br)c(O)c3ncccc23)CC1	-111.2	60.9*	77.4*	102.1*	57.6*	47.0	59.9*	59.8*
C/C(=N\NC(N)=S)c1ccc2c(c1)OCCO2	-22.2	-21.1	-19.8	-0.8	-10.9	-40.7	.	.
Cc1cc(C)cc(NC(=O)c2sc3nc(C)cc(C)c3c2N)c1	-20.4	-121.4	7.4	0.7	-41.5	-29.2	.	.
O=C(c1ccc(Cl)c(Cl)c1)N1CCC(=O)N(C(COCc2cccc(C(F)(F)F)c2)Cc2ccccc2)CC1 (stereo not given)	-1.8	50.7*	22.8	-8.7	8.3	0.0	21.2	.
C=C(CC[C@@H](O)C(C)(C)O)[C@H]1CC[C@]2(C)[C@@H]1CCC1[C@@]3(C)CC[C@H](O)C(C)(C)C3CC[C@]12C (stereo not given in full)	-14.3	27.8	?	-2.2	5.1	5.1	.	.
Cc1ccc(C=NNc2nc3c([nH]2)c(=O)n(C)c(=O)n3C)cc1	.	.	.	.	9.3	.	.	.
Cc1ccc(C(=O)c2c(C)oc3c2C(=O)C(=O)c2ccccc2-3)cc1	11.1	97.5*	28.4	124.1*	-5.0	-9.7	99.3*	42.2*
C=CCOc1ccc(/C=C2\SC(N)=NC2=O)cc1OC	6.2	13.6	4.1	.	1.4	-4.1	.	.
O=C(NCc1ccccc1)c1ccc(CN2CCC(Cc3ccccc3)CC2)cc1	-9.8	53.9*	15.2	-7.9	1.9	-6.0	28.3	.
c1cc(SC2CCCCC2)cc(-c2nc3cnccn3c2NC2CCCCC2)c1	-33.8	88.7*	104.2*	-1.7	0.5	0.7	29.0	.
O=c1[nH]c2ccc([N+](=O)[O-])cc2nc1/C=C(\O)c1ccccc1	-4.3	80.7*	-9.8	30.5	-14.2	-23.7	-8.2	.
CCCCCCCCNC(=S)NCCN1CCCCC1	.	.	.	.	23.3	.	.	.
c1ccc(-c2nc(N3CCCCCC3)c3ccccc3n2)nc1	-9.6	83.6*	-4.3	123.5*	27.3	8.0	85.8*	21.1
COc1ccc2[nH]c(=O)c(CN(CCN3CCCC3)C(=O)Nc3ccccc3Cl)cc2c1	2.7	40.1	-5.1	-10.1	-9.3	-2.0	.	.
SMILES	697 NFkB inh	Mdm2 MdmX PPI	CSC inhib	Beta apoptosis	Gli-Sufu antag	Jurkat NFkB inh	Mdm2-MdmX conf	FLuc counter
COc1ccc(-c2cc3c(=O)n(CC(=O)NCc4ccccc4F)ncn3n2)cc1	-19.3	69.7*	-5.5	12.3	-14.8	-4.2	0.1	.
O=C(CCN1C(=O)/C(=C/c2ccccc2Cl)SC1=S)NC1CCCC1	-27.9	45.1	3.4	-2.4	7.4	8.4	.	.
COc1cccc2oc3ccc(C#Cc4ccccn4)cc3c(=O)c12	-133.9	-123.4	57.1	34.7	-84.4	-138.1	.	.
O=c1cc(N/N=C/c2ccccc2)[nH]c(=O)[nH]1	-19.7	69.6*	14.0	63.8	-5.7	-23.0	20.8	.
CCn1c2ccccc2c2cc(NS(=O)(=O)c3ccccc3C)ccc21	-21.2	62.7*	64.2	-1.5	3.6	40.0	47.4*	67.0*
COc1ccccc1NC(=O)c1cc2c(CO)cnc(C)c2oc1=Nc1ccc(OC)c(OC)c1	6.1	64.8*	15.9	35.7	11.3	30.8	35.2	.
COCCN(C(=O)COC(=O)CCS(=O)(=O)c1ccccc1)c1c(N)n(Cc2ccccc2)c(=O)[nH]c1=O	6.0	2.2	-0.5	.	-17.0	6.8	.	.
COc1ccc(OC)c(NC(=O)COC(=O)CCc2ccc(S(=O)(=O)N3CCOCC3)cc2)c1	3.0	14.2	.	-1.4	-4.4	1.1	.	.
COc1ccc(-c2cc(C(F)(F)F)n3ncc(C(=O)NCC4CCCO4)c3n2)cc1OC (stereo not given)	-0.3	57.1*	-8.5	13.8	-3.1	18.1	3.1	.
Cc1ccc(C)c(OCCC(=O)OCC(=O)NCc2ccc(F)cc2)c1	-11.6	8.9	-5.6	-3.2	-1.1	0.5	.	.
O=C(/C=C\NCC(=O)c1ccccc1)c1ccc(F)cc1	1.9	1.2	0.5	-3.8	-4.9	-9.5	.	.
O=C1C(Nc2cccc(O)c2)=C(N2CCCCC2)C(=O)c2ccccc21	-16.6	31.8	.	.	22.8	-4.6	.	.
COc1ccc(NC(=O)c2oc3ccc(S(=O)(=O)N4CCC5(CC4)OCCO5)cc3c2C)cc1	7.1	71.0*	0.4	-1.0	12.6	5.1	35.2	.
CCCN(C(=O)CCl)C1=CCCCC1	-2.0	84.9*	-10.6	-4.7	-6.2	-5.3	26.6	.
CCOC(=O)c1cnc(-n2nc(C)cc2C)nc1NC1CCCC1	-45.6	76.2*	-6.4	97.4*	18.4	7.9	41.8*	43.2*
